# Experimental data published in paper PMC7862700, “An all-to-all approach to the identification of sequence-specific readers for epigenetic DNA modifications on cytosine”.
# Legend:
# Experiment in all cases: DAPPL (digital affinity profiling via proximity ligation, sequencing); 10 mM Tris-HCl pH 7.5, 50 mM NaCl, 1 mM DTT, 4% glycerol, room temperature, 30 min; GST-TFs on glutathione beads, 16-mer random dsDNA library, 0.1% formaldehyde crosslink after washing; high values mean tight binding
# Conditions in all cases: protein: recombinant; tags: N-terminal GST; dsDNA, one strand shown
# FLI1 = target: T1, FLI1 (Homo sapiens, UniProt Q01543 1-452)
# T1 sequence: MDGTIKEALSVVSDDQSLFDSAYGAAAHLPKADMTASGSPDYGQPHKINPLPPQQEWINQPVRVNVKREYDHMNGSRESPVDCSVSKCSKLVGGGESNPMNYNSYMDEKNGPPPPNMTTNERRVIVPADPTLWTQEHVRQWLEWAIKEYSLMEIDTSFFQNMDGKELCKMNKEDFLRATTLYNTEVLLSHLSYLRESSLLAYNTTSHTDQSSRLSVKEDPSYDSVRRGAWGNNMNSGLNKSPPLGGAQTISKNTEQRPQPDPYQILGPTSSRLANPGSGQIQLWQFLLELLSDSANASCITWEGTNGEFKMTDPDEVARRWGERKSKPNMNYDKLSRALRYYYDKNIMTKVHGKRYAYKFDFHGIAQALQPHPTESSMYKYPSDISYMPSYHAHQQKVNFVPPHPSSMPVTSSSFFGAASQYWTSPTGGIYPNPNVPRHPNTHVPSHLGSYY
# Summary of the method: (§1)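 GST fusions of human transcription factors were expressed in yeast and captured with glutathione beads. Once given DNA barcodes and pooled alongside a tag-only sample, they were incubated for 30 min at room temperature with 200 nmole of a random double-stranded 16-mer DNA library in Tris/NaCl/DTT/glycerol buffer, then washed, crosslinked (0.1% formaldehyde), proximity-ligated, PCR-amplified and sequenced on an Illumina NextSeq500. The binding signal of each hexamer is its read frequency for a factor divided by its frequency for the tag-only sample.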
# ELK1 = target: T2, ELK1 (Homo sapiens, UniProt P19419 1-428)
# T2 sequence: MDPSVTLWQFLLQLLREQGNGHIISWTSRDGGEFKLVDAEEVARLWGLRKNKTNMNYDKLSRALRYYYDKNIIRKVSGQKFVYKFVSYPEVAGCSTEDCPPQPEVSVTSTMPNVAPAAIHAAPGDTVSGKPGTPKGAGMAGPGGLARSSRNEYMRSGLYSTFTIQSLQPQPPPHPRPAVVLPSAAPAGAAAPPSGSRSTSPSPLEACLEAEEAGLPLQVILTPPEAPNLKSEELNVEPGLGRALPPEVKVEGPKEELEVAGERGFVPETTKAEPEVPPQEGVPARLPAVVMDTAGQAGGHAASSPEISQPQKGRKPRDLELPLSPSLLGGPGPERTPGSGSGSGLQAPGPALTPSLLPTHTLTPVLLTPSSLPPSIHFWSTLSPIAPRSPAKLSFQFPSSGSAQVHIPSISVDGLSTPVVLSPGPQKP
# Summary of the method: as §1
# GABPA = target: T3, GABPA (Homo sapiens, UniProt Q06546 1-454)
# T3 sequence: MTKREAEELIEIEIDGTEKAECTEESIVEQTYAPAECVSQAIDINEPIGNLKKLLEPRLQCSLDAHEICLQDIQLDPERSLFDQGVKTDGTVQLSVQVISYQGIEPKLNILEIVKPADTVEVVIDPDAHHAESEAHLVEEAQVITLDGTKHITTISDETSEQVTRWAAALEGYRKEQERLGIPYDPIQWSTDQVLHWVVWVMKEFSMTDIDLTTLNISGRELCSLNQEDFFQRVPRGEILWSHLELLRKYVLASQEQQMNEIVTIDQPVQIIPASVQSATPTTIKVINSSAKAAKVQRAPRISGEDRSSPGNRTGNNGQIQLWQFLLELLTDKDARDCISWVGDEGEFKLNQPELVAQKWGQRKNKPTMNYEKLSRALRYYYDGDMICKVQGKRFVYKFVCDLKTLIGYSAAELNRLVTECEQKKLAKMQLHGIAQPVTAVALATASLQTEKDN
# Summary of the method: as §1
# ERG = target: T4, ERG (Homo sapiens, UniProt P11308 1-479)
# T4 sequence: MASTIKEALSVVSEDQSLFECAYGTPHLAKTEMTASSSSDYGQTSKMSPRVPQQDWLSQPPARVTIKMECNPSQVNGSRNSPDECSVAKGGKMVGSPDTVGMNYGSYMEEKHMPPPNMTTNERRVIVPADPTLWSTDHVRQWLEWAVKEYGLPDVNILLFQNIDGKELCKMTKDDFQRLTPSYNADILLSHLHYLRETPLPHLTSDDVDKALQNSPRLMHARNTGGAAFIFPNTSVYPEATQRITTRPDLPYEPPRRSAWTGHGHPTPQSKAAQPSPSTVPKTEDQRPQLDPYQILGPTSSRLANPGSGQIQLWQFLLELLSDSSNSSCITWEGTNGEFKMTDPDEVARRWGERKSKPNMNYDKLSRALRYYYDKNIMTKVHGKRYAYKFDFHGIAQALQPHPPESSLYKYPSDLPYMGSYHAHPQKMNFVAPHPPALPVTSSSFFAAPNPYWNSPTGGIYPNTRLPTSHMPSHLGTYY
# Summary of the method: as §1
# ELF1 = ELF1 (Homo sapiens, UniProt P32519 1-619)
# Summary of the method: as §1
# EHF = target: T5, EHF (Homo sapiens, UniProt Q9NZC4 1-300)
# T5 sequence: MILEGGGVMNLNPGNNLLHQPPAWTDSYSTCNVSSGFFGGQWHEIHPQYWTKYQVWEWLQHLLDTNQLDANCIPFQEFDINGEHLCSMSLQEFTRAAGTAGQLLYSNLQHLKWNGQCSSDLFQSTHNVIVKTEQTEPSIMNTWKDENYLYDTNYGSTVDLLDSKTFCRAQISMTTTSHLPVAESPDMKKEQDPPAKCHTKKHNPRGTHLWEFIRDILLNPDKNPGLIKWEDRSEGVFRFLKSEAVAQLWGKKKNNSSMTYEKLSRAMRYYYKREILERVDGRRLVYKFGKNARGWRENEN
# Summary of the method: as §1
# SPI1 = SPI1 (Homo sapiens, UniProt P17947 1-270)
# Summary of the method: as §1
# SPIB = SPIB (Homo sapiens, UniProt Q01892 1-262)
# Summary of the method: as §1
# ELK3 = target: T6, ELK3 (Homo sapiens, UniProt P41970 1-407)
# T6 sequence: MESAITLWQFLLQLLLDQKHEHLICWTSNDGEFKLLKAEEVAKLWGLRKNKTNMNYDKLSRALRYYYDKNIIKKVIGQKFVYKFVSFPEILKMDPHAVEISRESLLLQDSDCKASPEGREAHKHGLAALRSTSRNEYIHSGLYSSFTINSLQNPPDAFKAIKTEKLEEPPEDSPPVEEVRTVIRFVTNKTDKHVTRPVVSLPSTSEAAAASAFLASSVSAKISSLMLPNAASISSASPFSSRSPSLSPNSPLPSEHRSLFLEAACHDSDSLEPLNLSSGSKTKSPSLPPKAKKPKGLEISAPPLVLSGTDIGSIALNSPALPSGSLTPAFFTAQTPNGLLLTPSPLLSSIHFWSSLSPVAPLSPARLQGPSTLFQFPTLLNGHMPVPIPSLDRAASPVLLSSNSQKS
# Summary of the method: as §1
# Sequence of SPIB (Q01892 whole entry): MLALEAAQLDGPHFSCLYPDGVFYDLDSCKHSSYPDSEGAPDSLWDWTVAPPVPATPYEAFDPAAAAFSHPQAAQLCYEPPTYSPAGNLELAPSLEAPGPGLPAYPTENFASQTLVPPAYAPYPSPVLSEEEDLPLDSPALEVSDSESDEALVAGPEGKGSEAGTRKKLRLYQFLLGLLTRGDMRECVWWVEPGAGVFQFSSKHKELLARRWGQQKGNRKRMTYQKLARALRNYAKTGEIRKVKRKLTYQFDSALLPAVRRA
# Sequence of ELF1 (P32519 whole entry): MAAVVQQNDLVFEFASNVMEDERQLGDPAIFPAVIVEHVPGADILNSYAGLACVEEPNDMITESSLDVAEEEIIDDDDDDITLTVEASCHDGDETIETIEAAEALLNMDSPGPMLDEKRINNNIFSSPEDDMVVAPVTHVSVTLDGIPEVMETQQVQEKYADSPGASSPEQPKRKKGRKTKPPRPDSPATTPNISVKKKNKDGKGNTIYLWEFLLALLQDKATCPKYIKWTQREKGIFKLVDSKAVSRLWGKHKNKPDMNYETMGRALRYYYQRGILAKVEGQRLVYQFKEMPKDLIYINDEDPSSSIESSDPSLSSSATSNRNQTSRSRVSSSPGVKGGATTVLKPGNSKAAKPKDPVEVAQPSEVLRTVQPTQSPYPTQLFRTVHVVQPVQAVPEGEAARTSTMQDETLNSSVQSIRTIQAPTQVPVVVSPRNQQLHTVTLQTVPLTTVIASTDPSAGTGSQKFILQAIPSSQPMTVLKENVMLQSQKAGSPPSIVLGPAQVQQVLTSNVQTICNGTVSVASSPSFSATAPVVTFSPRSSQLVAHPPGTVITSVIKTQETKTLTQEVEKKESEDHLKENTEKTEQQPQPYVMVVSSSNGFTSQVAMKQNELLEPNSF
sequence,measurement,setting,value
TGTTTA,binding signal,FLI1,"1.2 fold enrichment (6-mer frequency, TF over GST control)"
same,binding signal,ELK1,"1.09 fold enrichment (6-mer frequency, TF over GST control)"
same,binding signal,GABPA,"1.18 fold enrichment (6-mer frequency, TF over GST control)"
same,binding signal,ERG,"1.17 fold enrichment (6-mer frequency, TF over GST control)"
same,binding signal,ELF1,"1.13 fold enrichment (6-mer frequency, TF over GST control)"
same,binding signal,EHF,"1.19 fold enrichment (6-mer frequency, TF over GST control)"
same,binding signal,SPI1,"1.12 fold enrichment (6-mer frequency, TF over GST control)"
same,binding signal,SPIB,"1.21 fold enrichment (6-mer frequency, TF over GST control)"
same,binding signal,ELK3,"1.2 fold enrichment (6-mer frequency, TF over GST control)"
